PGC1a acetyl inh: inhibitors of PGC1a acetylation signal, primary screen, cell-based, U2OS, AlphaScreen, inhibitor mode; AlphaScreen anti-acetyl-lysine; with virally co-expressed GCN5 acetyltransferase; inhibition, % at 15.6 µM; 0.17% of 350,000 active;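 active = every replicate shows inhibition of at least 40%; inconclusive = mean inhibition at least 40% but some replicate below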;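 also: 0% = neutral control wells and 100% = positive control wells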
rRNA inh HTS: reduced GFP signal of wild-type E. coli, primary screen, bacterial rRNA inhibitor project, GFP/RFP fluorescence, OD600, single point; E. coli WT GFP vs humanized-ribosome RFP mutants, 24 h; stronger effect = lower value; DMSO median 0, no signal -100; 1.6% of 350,000 active; GFP signal change (wild-type ribosome), % (no concentration beside the values);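 active = significant combined selectivity score with lowered wild-type GFP, culture density cut under 30%, mutant RFP and density less affected; inactive = any of these conditions unmet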
ERAP1 HTS inh: human ERAP1 aminopeptidase inhibitors, primary screen, biochemical, single point, plate reader; AID 652197, 2013; inhibition, % at 10.7 µM; 0.15% of 340,000 active; Endoplasmic reticulum aminopeptidase 1 (Homo sapiens), Q9NZ08; recombinant ERAP1, Leu-AMC fluorescence, 60 min;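 active = mean replicate inhibition of at least 30%, or all replicates individually reaching that 30% level; inactive = mean below 30% and not every replicate reaching it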;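 also: 0% = neutral control wells and 100% = L-leucinethiol positive control wells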
DENV2 CPE rescue: inhibitors of DENV2 cytopathic effect, primary screen, cell-based, plate reader, single concentration. CPE inhibition, % at 9.99 µM. DENV2-infected cells, cytopathic effect rescue. 1.7% of 350,000 active; in the data active = CPE inhibition above about 20%, passing the limit was not always enough; inconclusive = no clear call, values can overlap the other calls; tested in BHK-21 cells;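 also: 0% = median of neutral control wells and 100% = median of positive control wells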
GSIS activator: GLuc luminescence reporter in INS-1E cells, primary screen for activators of glucose-dependent secretion of insulin; INS-1E GLuc reporter insulin secretion, 2-3 h; activation, % at 16.6 µM; 0.61% of 370,000 active;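 active = lowest replicate activation of at least 40%, so every replicate reaches that level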;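 also: 0% = median of neutral control wells and 100% = median of IBMX positive control wells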
CaV13 FRET inh: Disruptors of the CACNA1D IQ motif to Ca2+-dependent inactivation inhibitor domain association, primary screening, Förster resonance energy transfer in intact living … | AID 743397 | inhibition, % at 12.3 µM | HEK cells, CFP/YFP FRET ICDI-IQ, plate reader, 10 min; percent FRET-ratio fall versus neutral wells | 0.098% of 340,000 active;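 active = mean replicate inhibition of at least 30% and at least 1% of replicates passing that level; inconclusive = only one of the two criteria is met; inactive = neither criterion is met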;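 also: 0% = median of the neutral control wells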
Active calls of the source: *; ? = inconclusive; · = no result shown. An excerpt weighted towards active compounds, which were near 3.2% of everything screened.

SMILES	PGC1a acetyl inh	rRNA inh HTS	ERAP1 HTS inh	DENV2 CPE rescue	GSIS activator	CaV13 FRET inh
CCCN(C)C[C@@H]1Oc2ncc(-c3ccccc3F)cc2C(=O)N([C@H](C)CO)C[C@H]1C	-13	3	-1	-5	12	·
Cc1c(CC(=O)NCCC(=O)O)c(=O)oc2cc3occ(-c4ccccc4)c3cc12	·	-22	1	3	·	-4
Cc1ccc2nc(NC(=O)CN3C(=O)C4CC=CCC4C3=O)sc2c1 (stereo not drawn)	4	-25*	-1	-6	-14	0
O=C1CCCc2ccccc2N1Cc1ccc(Cl)cc1Cl	56*	·	·	·	·	0
COc1ccc2c3c([nH]c2c1)[C@H](CO)N(S(C)(=O)=O)CC31CCN(C(=O)c2ccccc2)CC1	-8	1	-4	4	-2	·
CCCNC(=O)COc1ccc(C=O)cc1	5	·	-1	3	·	·
CCCC#Cc1ccc([C@H]2[C@@H](CO)N3CCCCN(S(=O)(=O)Cc4ccccc4)C[C@@H]23)cc1	5	-1	0	-7	-14	·
O=C1CN(S(=O)(=O)Cc2ccccc2)C[C@@H]2[C@H](c3ccc(C#Cc4cccc(F)c4)cc3)[C@@H](CO)N12	-5	1	0	9	-30	·
COc1ccc(CC(=O)OCC(=O)Nc2cccc(C(C)=O)c2)cc1OC	3	-3	1	-3	59*	-6
CCO[C@@H]1OC(C(=O)N2CCN(Cc3ccccc3)CC2)=C[C@H](c2ccc3c(c2)OCO3)[C@H]1CCCO	-6	·	3	-1	·	·
Nc1ccc(C#Cc2ccccc2)cc1	6	·	·	·	·	-10
Cc1cc(C)cc(N(CC(=O)NCc2ccco2)S(=O)(=O)c2c(C)noc2C)c1	5	9	·	41*	-9	11
COc1cc(/C=N/NS(=O)(=O)c2ccc(C)c([N+](=O)[O-])c2)cc([N+](=O)[O-])c1O	3	-16	1	15	-13	-6
COC(=O)c1ccc(CNC(=O)CCc2c[nH]c3ccccc23)cc1	·	0	2	3	50*	-3
COCCNC(=O)/C(C#N)=C/c1cccc(/C=C(\C#N)C(=O)NCCOC)c1	·	-13	0	11	-31	-5
O=C(NC1=NCCS1)c1sc2ccccc2c1Cl	8	-31*	6	9	0	-9
CO[C@H]1CN(C)C(=O)c2ccc(NC(C)=O)cc2OC[C@@H](C)N(S(=O)(=O)c2cn(C)cn2)C[C@@H]1C	0	5	2	26*	12	·
CC(C)C(=O)Nc1ccc2c(c1)C(=O)N(C)[C@H]1CC[C@H](CC(=O)Nc3ccccc3F)O[C@@H]1CO2	0	-1	2	78*	3	·
N#C[C@H]1N[C@H](CO)[C@@H]1c1ccc(C#CC2CCCC2)cc1	-18	1	5	9	15	·
COc1cccc(NC(=O)C(C)OC(=O)c2n[nH]c3ccccc23)c1 (stereo not drawn)	-9	-27*	0	-1	-9	-3
Cc1cccc(S(=O)(=O)N2CC[C@H]3[C@@H](CO)N(C)c4ccc(-c5cccc(C#N)c5)cc4[C@H]32)c1	-1	-4	-1	-3	8	·
Clc1cc(Br)ccc1OCCOCCN1CCCC1	7	9	2	25*	13	-2
COc1ccc2c3c(n(C)c2c1)[C@H](CO)N(C(=O)Nc1ccc(F)cc1)CC31CCN(C(=O)CN2CCOCC2)CC1	·	-2	3	-1	5	·
O=C(C[C@H]1C[C@H]2c3cc(NC(=O)Nc4ccccc4F)ccc3O[C@H]2[C@H](CO)O1)NC1CCCC1	4	2	-2	20*	-14	·
COc1ccc(S(=O)(=O)N[C@H]2CC[C@H](CC(=O)NCCc3ccncc3)O[C@H]2CO)cc1	9	3	2	23*	3	·
C[C@@H]1CCCCO[C@@H](CN(C)C(=O)Nc2ccccc2)[C@H](C)CN([C@@H](C)CO)C(=O)c2cc(NS(C)(=O)=O)ccc2O1	-1	2	-2	43*	-7	·

High-throughput results (PubChem)
